High-throughput results (PubChem)
Six1-Eya2 blk = qHTS Assay for Inhibitors of the Six1/Eya2 Interaction. AlphaScreen GST-Six1/His-Eya2 binding, biochemical; hits give low values. Homeobox protein SIX1 (Homo sapiens) + Protein phosphatase EYA2 (Homo sapiens), …. 360,000 tested, 0.56% active. activity change, % (no concentration beside the values); in the data active = activity change below about -65%; inconclusive = mostly about -30% to -63%; also: % is scaled to controls: 0 for no effect and ±100 for the full control effect
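AlphaScreen with GST-Six1 and His-Eya2 (5X mix: 250 nM and 500 nM), glutathione donor and nickel acceptor beads; buffer 50 mM Tris pH 8.0, 300 mM NaCl, 1 mM TCEP; 1 h at 37 C in the dark.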
HP1b binding inh = HTS for Inhibitors of HP1-beta Chromodomain Interactions with Methylated Histone Tails | Chromobox protein homolog 1 (Homo sapiens), P83916 | AlphaScreen HP1-beta / biotin-H3K9me3 peptide binding | Potency, µM (highest dose often 114 µM), for the others: at the top dose activity change, negative = inhibition, hits mostly inhibitors | 390,000 tested, 0.56% active; also: potency is read from the fitted curve at half-maximal effect; nearly all actives have a fitted effect of over 70% in size
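AlphaScreen: HP1-beta (50 nM) preformed 30 min with biotin-H3(1-18)K9me3 peptide (50 nM) in PBS pH 7.4, 0.01% Tween-20. Compound added for 30 min at RT, then streptavidin donor/nickel chelate acceptor beads (10 ug/mL) for 30 min.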
CtBP-E1A blk = qHTS Assay for Inhibitors of the CtBP/E1A Interaction. AlphaScreen GST-E1A/His-CtBP binding, 1536-well; hits give low values. AID 651724, 2012. 340,000 tested, 0.49% active. CtBP / adenovirus E1A interaction (AlphaScreen). activity change, % (test concentration not listed); in the data active = activity change below about -65%; inconclusive = mostly about -30% to -63%; also: % is scaled to controls: 0 for no effect and ±100 for the full control effect
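Homogeneous bead-based format: GST-tagged E1A captured on glutathione donor beads, His-tagged CtBP on nickel acceptor beads; compounds precede bead addition by 2 h at 37 °C.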
G9a block = qHTS Assay for Inhibitors of Histone Lysine Methyltransferase G9a | 350,000 tested, 8.8% active | Histone-lysine N-methyltransferase EHMT2 (Homo sapiens), Q96KQ7 | Potency, µM (doses to about 102 µM), without a hit: at the top dose activity, negative = inhibition, most hits filed as inhibitors | G9a H3K9 monomethylation, AlphaScreen, 2 h | AID 504332, 2011; also: potency is read from the fitted curve at half-maximal effect; % is scaled to controls: 0 for no effect and ±100 for the full control effect; nearly all actives have a fitted effect of over 75% in size
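Chemiluminescent proximity detection of H3K9 monomethylation, read after 10 min bead incubation in the dark. Reaction: 20 nM G9a, 500 nM biotin-H3K9 peptide, 20 uM SAM cofactor, 2 h, room temperature, following 15 min enzyme-compound preincubation.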
JMJD2A Tudor = qHTS Assay for Inhibitors of JMJD2A-Tudor Domain; Potency, µM (doses to about 114 µM), without a hit: at the top dose activity change, negative = inhibition, usual class: inhibitors; AlphaScreen JMJD2A-Tudor / H3K4me3 peptide binding; 390,000 tested, 4.4% active; also: potency is read from the fitted curve at half-maximal effect; % is scaled to controls: 0 for no effect and ±100 for the full control effect; nearly all actives have a fitted effect of over 50% in size
Target sequence (O75164 whole entry, looked up, the tested form may be a part): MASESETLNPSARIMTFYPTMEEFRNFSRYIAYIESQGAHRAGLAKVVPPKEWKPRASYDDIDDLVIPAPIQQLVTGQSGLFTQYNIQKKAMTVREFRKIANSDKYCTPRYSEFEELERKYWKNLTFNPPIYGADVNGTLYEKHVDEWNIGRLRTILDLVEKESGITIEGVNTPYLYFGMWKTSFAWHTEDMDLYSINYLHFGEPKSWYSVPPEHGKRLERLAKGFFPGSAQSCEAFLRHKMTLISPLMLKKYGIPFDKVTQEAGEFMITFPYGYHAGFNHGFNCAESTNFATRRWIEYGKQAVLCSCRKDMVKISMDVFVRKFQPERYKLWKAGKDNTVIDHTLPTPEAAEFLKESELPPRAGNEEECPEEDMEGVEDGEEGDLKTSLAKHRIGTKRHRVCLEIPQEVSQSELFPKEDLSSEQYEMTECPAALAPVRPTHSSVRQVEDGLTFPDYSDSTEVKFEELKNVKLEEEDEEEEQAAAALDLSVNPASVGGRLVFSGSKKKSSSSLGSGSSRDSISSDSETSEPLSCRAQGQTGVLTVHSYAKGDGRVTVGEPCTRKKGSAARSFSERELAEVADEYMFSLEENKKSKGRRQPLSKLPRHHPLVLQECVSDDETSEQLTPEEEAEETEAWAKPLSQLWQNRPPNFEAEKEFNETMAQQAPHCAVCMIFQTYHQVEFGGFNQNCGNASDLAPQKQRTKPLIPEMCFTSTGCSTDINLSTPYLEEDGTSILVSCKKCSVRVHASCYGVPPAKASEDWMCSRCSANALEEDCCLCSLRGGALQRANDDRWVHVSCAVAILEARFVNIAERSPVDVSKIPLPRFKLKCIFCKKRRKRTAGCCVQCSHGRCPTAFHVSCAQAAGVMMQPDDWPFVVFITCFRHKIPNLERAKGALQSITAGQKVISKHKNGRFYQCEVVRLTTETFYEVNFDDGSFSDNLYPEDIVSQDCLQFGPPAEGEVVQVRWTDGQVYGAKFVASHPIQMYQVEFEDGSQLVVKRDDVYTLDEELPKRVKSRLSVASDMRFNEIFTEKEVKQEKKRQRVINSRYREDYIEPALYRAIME
BAZ2B inh = qHTS Assay for Inhibitors of BAZ2B | Bromodomain adjacent to zinc finger domain protein 2B (Homo sapiens), Q9UIF8 | AlphaScreen BAZ2B-H3K14Ac peptide displacement | Potency, µM (doses to about 114 µM), inactives show top-dose activity change, negative = inhibition, usual class: inhibitors | 360,000 tested, 4.4% active; also: potency is read from the fitted curve at half-maximal effect; % is scaled to controls: 0 for no effect and ±100 for the full control effect; nearly all actives have a fitted effect of over 60% in size
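BAZ2B (50 nM) with biotin-H3(5-23)K14Ac peptide (50 nM) in PBS pH 7.4, 0.01% Tween-20, preformed 30 min, then compound 30 min at room temperature; top concentration 110uM. AlphaScreen streptavidin donor/nickel chelate acceptor beads (10 ug/mL final), 20 min dark, signal read.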
An asterisk follows results filed as active; ? = inconclusive; . = no result given; [ ] = dose if it differs, or a comment. Hits are enriched below; roughly 10% of the tested compounds scored in any of these assays. Unless noted, calls follow the shape of the dose curve; as a rule, active = well fitted inhibition curve with a large enough effect; inconclusive = small, poorly fitted or top-dose-only effect; inactive = no such curve, though single readings can be large or run the other way.

SMILES	Six1-Eya2 blk	HP1b binding inh	CtBP-E1A blk	G9a block	JMJD2A Tudor	BAZ2B inh
COc1ccc(Nc2c([N+](=O)[O-])ccc3c2=NC2(CCCCC2)N=3)cc1	-78*	8.9µM*	-76*	10µM*	16µM*	7.1µM*
Cc1c(C(=O)N2CCC(C)CC2)c(S(=O)(=O)NCc2ccccc2)c(C)n1C	.	27%	.	10%[59 µM]	-16%	-9%
COC(=O)c1sc2ccccc2c1S(=O)(=O)N1CCN(c2ccc(C(C)=O)cc2)CC1	.	12%	.	?	-18%	-33%
O=C(Nc1nnc(SCCN2CCOCC2)s1)C1CC(=O)N(c2ccc(F)cc2)C1 (stereo unspecified)	-2	23%	-5	45µM*	-24%	-30%
Fc1ccccc1-c1n[nH]c(=S)n1/N=C/c1c[nH]c2ccccc12	?	-3%	4	0.71µM*	35µM*	?
CCC1(c2ccccc2)NC(=S)N(c2ccc(C)c(C)c2)N1 (stereo unspecified)	-16	17%	13	7.9µM*	?	?
CC1CCC(C(C)C)C(OC(=O)COC(=O)c2ccc(=O)[nH]c2)C1 (stereo unspecified)	-1	17%	0	-43%	-14%	-10%
O=C(COC(=O)Cc1ccccc1)NCc1ccc2c(c1)OCO2	-2	6%	-2	.	-14%	.
CCN(CC)CCn1c2c(c(SCC(=O)Nc3ccc4c(c3)OCO4)nc1=O)CCC2	2	18%	3	35µM*	3%	-18%
Cc1ccccc1CCNC(=O)c1cc2cc(S(=O)(=O)N3CCCCC3)ccc2n1C	.	21%[57 µM]	.	-7%[59 µM]	-16%	4%
Cc1c(C(=O)NCCN2CCOCC2)oc2ccc(Br)cc12	-1	?	1	18%[0.501 µM]	-10%	50µM*
CCOC(=O)C1(CCOc2ccccc2)CCN(Cc2cc(OC)c(O)c(OC)c2)CC1	0	-25%	-21	79µM*	?	-33%
COc1ccc2[nH]c(C(=O)N3CCCN(Cc4ccc(F)cc4)CC3)cc2c1	-5	-29%	-23	50µM*	?	-32%
CC(C)n1c(SCC(=O)Nc2ccc(F)cc2)nc2c(oc3ccccc32)c1=O	.	36%	.	6%[59 µM]	-1%	1%
Cc1nc(SCC(=O)Nc2sccc2C(N)=O)c2c(C)c(C)sc2n1	-13	.	-7	.	.	.
CC12CCC(C(=O)N(CCCN3CCN(Cc4ccccc4)CC3)C1=O)C2(C)C (stereo unspecified)	1	5%	5	?	?	50µM*
COc1cccc(NC(=S)NN=C2CCCCCC2)c1	-4	-34%	-4	10µM*	?	56µM*
CCOC(=O)c1cc(S(=O)(=O)NCc2cccc(Cl)c2)[nH]n1	.	12%[57 µM]	.	3.5µM*	-30%	50µM*
Cc1ccc(C2C(C#N)=C(N)Oc3nc(-c4ccccc4)[nH]c32)o1 (stereo unspecified)	-7	-12%	0	50µM*	-33%	-33%
COc1ccccc1N1Cc2ccccc2C1	0	1%	-2	10µM*	50µM*	56µM*
CC1C/C(=C/c2cccn2C)C(=O)/C(=C/c2cccn2C)C1 (stereo unspecified)	?	40µM*	?	?	25µM*	32µM*
CCN(CC)c1ccc(CN(C(=O)Cc2coc3ccc(C)cc23)C2CCS(=O)(=O)C2)cc1 (stereo unspecified)	.	-16%	.	10µM*	?	10µM*
COc1ccc(NC(=O)N2CC[C@@]3(CCCN(C(=O)c4csnn4)C3)C2)cc1	.	.	.	2%[12.7 µM]	.	.
